Results taken from PubChem BioAssay AID1053197 (The Scripps Research Institute Molecular Screening Center, 2014).
Out of some 370,000 compounds screened, about 2,600 (0.7%) were called active.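 How the source made its calls: active means inhibition above a cutoff: mean of compounds within the control limits plus 3 SD of those (cut at about 17% in these data); inactive means the rest.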 Only a selection was taken, and actives are over-represented in it overall.

These molecules were tested against Sialate O-acetylesterase (Homo sapiens) (UniProt Q9HAT2) (assay: human SIAE inhibitors, primary screen, biochemical, fluorescence polarization, FP-Rh probe, 1536-well HTS (AID 1053197;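 further: 0% = plate median of compound wells and 100% = probe without SIAE protein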)). Conditions: SIAE FP-Rh probe binding, at 9.66 µM, active compounds read high.
Sialate O-acetylesterase (Homo sapiens), sequence (Q9HAT2 whole entry, looked up): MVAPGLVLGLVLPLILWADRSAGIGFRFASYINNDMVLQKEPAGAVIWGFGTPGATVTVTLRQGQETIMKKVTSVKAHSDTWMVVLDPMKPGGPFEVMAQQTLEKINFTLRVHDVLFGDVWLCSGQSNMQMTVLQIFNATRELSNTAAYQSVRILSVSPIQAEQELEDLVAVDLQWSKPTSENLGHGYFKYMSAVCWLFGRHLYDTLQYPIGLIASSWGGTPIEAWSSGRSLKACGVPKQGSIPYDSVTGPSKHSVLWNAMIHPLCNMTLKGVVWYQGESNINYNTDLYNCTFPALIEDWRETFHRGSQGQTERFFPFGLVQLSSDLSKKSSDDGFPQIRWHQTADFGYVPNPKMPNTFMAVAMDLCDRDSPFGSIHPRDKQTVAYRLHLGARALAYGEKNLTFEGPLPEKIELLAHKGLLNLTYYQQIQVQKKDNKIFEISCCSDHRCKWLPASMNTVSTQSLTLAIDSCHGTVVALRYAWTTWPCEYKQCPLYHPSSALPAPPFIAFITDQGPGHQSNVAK

SMILES	inhibition
COc1ccc(CCNc2ncnc3nc[nH]c23)cc1OC	32.2% (active)
NC(=O)C1CCN(C(=O)COc2cccc3cccnc23)CC1	4% (inactive)
Nn1c(SCC(=O)Nc2cccc3ccccc23)nnc1-c1cc(-c2ccc(F)cc2)n[nH]1	-0.5% (inactive)
COCCNC(=O)Nc1ccc2nc(-c3ccco3)c(-c3ccco3)nc2c1	37.3% (active)
CCN(C(=O)COC(=O)c1cc(S(=O)(=O)N2CCc3ccccc32)ccc1OC)C1CCS(=O)(=O)C1 (stereo not drawn)	-1.8% (inactive)
CC(=O)NC(c1cccs1)c1cc(Br)c2cccnc2c1O (stereo not drawn)	20.8% (active)
Cc1ccc(OCC(=O)Nc2ccc(-c3nnc(-c4ccco4)o3)cc2)cc1	32.9% (active)
C/C(N)=C(/C#N)C(=O)COC(=O)C1=NN(c2ccccc2)C(=O)CC1	0.03% (inactive)
COC(=O)[C@]12C[C@H](CC(=O)N3CCOCC3)C(=O)N(Cc3ccc(Cl)cc3Cl)C1=C[C@H](C(C)C)O[C@@H]2C1CC1	7.42% (inactive)
CCOC(=O)N1CCN(C(=O)C[C@@H]2C(=O)N(CCc3ccc(Cl)cc3)C3=CCCC[C@]32C(=O)OCC)CC1	2.23% (inactive)
CCOC(=O)C1(Cc2ccccc2)CCN(Cc2cn(C(C)=O)c3ccccc23)CC1	-0.8% (inactive)
C[C@@H]1CN([C@@H](C)CO)C(=O)c2cccc(NC(=O)Nc3cccc4ccccc34)c2O[C@H]1CN(C)S(=O)(=O)c1ccccc1F	-1.21% (inactive)
CCC(C)c1ccc(O)c(/C=N/O)c1 (stereo not drawn)	23.1% (active)
COc1ccc(CCNC(=O)C2CCCN(S(=O)(=O)c3ccc(OC)cc3)C2)cc1 (stereo not drawn)	-4.52% (inactive)
CC(C)CNS(=O)(=O)CC1NCCc2ccccc21 (stereo not drawn)	-2.16% (inactive)
C=CCN1C(=O)[C@@H](CC(=O)NCCCCc2ccccc2)[C@]2(C(=O)OCC)CCCCC/C=C/12	-2.6% (inactive)
COC(=O)c1c(C(=O)OC)c2n(c1C)CCS2	-0.54% (inactive)
Cc1ccc(-c2nnc(SCC(=O)Nc3ccc(Oc4ccccc4)cc3)n2Cc2ccco2)cc1	-0.26% (inactive)
C=CCN1C(=O)[C@@H](CC(=O)N2CCN(C(=O)c3ccco3)CC2)[C@]2(C(=O)OC)CCCCC=C12	2.59% (inactive)
C[C@@H](NC(=O)c1ccccc1OCC(=O)Nc1ccc(I)cc1)C(=O)N(C)Cc1ccccc1	-10.2% (inactive)
COc1ccc(C(=O)NNc2cc(C)nc(NNC(=O)c3ccc(OC)cc3)n2)cc1	-3.36% (inactive)
CN1[C@H](Cc2ccccc2)COc2cccc(N3CCSCC3)c2S1(=O)=O	-5.79% (inactive)

SMILES	inhibition
O=C(OCC#CCSc1nnc(-c2ccco2)o1)c1ccc(F)cc1	-3.86% (inactive)
O=C(COc1ccc(Cl)cc1)NCCSc1ccccc1	0.9% (inactive)
Cc1cc(=O)[nH]c(SCC(=O)Nc2ccc(Cl)cc2C)n1	1.99% (inactive)
CN[C@H]1C[C@H]2c3cc(N4CCOCC4)ccc3CCN2C[C@H]1[C@H](C)O	3.31% (inactive)
O=C(NN=C1CCC(=NNC(=O)c2cccnc2)CC1)c1cccnc1	20.1% (active)
Cc1ccc(-c2nc(C3CCCN(S(=O)(=O)c4ccc(Br)s4)C3)no2)cc1 (stereo not drawn)	3.3% (inactive)
CC1CC(C)CN(C/C=C/c2ccccc2[N+](=O)[O-])C1 (stereo not drawn)	2.91% (inactive)
CC(C)c1cc(N=O)cc(C(C)C)c1O	25.2% (active)
COc1cccc(CNC(=O)CNS(=O)(=O)c2ccc3nc(C)sc3c2)c1OC	2.11% (inactive)
Cc1nn(-c2ccccc2)c(C)c1NC(=O)COC(=O)c1cc(Cl)ccc1O	-4.36% (inactive)
COc1cccc(/C=N/Nc2cc(C)nc(-c3ccccc3O)n2)c1O	18.5% (active)
CCCCCCCCNS(=O)(=O)/C=C/c1cc(C)ccc1CNC(=O)OC(C)(C)C	-1.33% (inactive)
CCOc1cc(C(=O)O)ccc1OCCOc1ccccc1	-4.46% (inactive)
Cc1nc(N2CCOCC2)sc1C(=O)NN	4.29% (inactive)
O=C1CC(c2ccccc2)=NN1c1ccc([N+](=O)[O-])cc1	19.8% (active)
COc1ccccc1OCC(=O)OCn1c(SC)nnc(C)c1=O	-6.49% (inactive)
Cc1c(CN2CCCCC2)c(O)n(CCO)c(=O)c1C#N	-5.55% (inactive)
Cc1cc2nc3c(=O)[nH]c(=O)nc-3n(C[C@H](O)[C@H](O)[C@H](O)CO)c2cc1C	6.59% (inactive)
CS(=O)(=O)N1CCN(C(=O)CSc2ccccc2)CC1	-3.36% (inactive)
CCOc1ccc(Nc2nc(Cc3nnc(SCC(=O)NC4CCCC4)n3C)cs2)cc1	19.1% (active)
O=C(CSc1nc2ccccc2s1)N=Nc1c(O)[nH]c2ccccc12	-11.1% (inactive)
C#CCN([C@H](C(=O)OC)C(C)CC)S(=O)(=O)c1ccccc1Br (stereo partly drawn)	-0.84% (inactive)

SMILES	inhibition
Cc1cc(C(=O)NNC(=O)c2cccc(S(=O)(=O)N3CCOCC3)c2)c2ccccc2n1	0.67% (inactive)
CCOC(=O)[C@]12CCCCC/C=C\1N(Cc1ccc(OC)cc1)C(=O)[C@H]2CC(=O)N1CCOCC1	-1.12% (inactive)
COc1ccc2nc(Nc3nc4cc5c(cc4s3)OCCO5)sc2c1	21.1% (active)
CCCNC(=O)Nc1ccc2c(c1)C(=O)N(C)[C@H]1CC[C@H](CC(=O)NCC3CCCCC3)O[C@@H]1CO2	-0.34% (inactive)
COc1cccc(N(C)C(=O)[C@@H](C)[C@@H](O)c2ccc3ccccc3c2)c1	-4% (inactive)
Cc1cccc(C(=O)N2CCC(c3nc4ccccc4s3)CC2)c1	1.7% (inactive)
CCOC(=O)CNC(=O)CSc1ccc2nnc(-c3cccnc3)n2n1	0.77% (inactive)
CCN(CC)C(=O)CC[C@@H]1CC[C@]2(CCCN(S(=O)(=O)C3CCCCC3)C2)O1	0.62% (inactive)
Cc1ccc(N=C2NC(=O)/C(=C/C=C/c3ccco3)S2)cc1C	27.6% (active)
CC(=O)Nc1ccc(C(=O)CSc2nnc(Cc3ccccc3)o2)cc1	-1.29% (inactive)
COCC1CCN(C(=O)c2ccc3oc(Cc4ccccc4)nc3c2)C1 (stereo not drawn)	-5.51% (inactive)
COc1cc(OC)cc(C(=O)NCC(=O)N2CCCCCCC2)c1	0.93% (inactive)
C=CCn1c(SCC(N)=O)nnc1-c1ccccc1OC	-7.56% (inactive)
CCOc1ccc(-n2c(SCC(=O)Nc3cc(C)c(NC(=O)c4ccccc4)cc3OC)nnc2-c2cccs2)cc1	-1.97% (inactive)
Cc1ccc(C(=O)N/C(=C/c2ccc(-c3cccc([N+](=O)[O-])c3)o2)C(=O)NCCCN(C)C)cc1	21.2% (active)
CSc1ccc(C=Nn2c(-c3ccc(F)cc3)n[nH]c2=S)cc1	2.39% (inactive)
O=[N+]([O-])c1ccc(N2CCN(c3ccc(F)cc3)CC2)cn1	1.56% (inactive)
Clc1ccc(-n2c(SC/C=C/c3ccccc3)nnc2-c2ccco2)cc1	6.61% (inactive)
CC(C)=CCCC1(C)C=Cc2c(ccc3c2[nH]c2cc(O)c(C)cc23)O1 (stereo not drawn)	20.8% (active)
CCN1N=C(c2ccccc2)CCC1=O	-3.71% (inactive)
CC(=O)Nc1ccc(/C=N/Nc2ccc(C(=O)c3c(C)cc4ccccn34)cc2[N+](=O)[O-])cc1	9.63% (inactive)
O=C(N/N=C1\CCSC1)c1cc(Cl)ccc1O	8.12% (inactive)

SMILES	inhibition
COc1ccc(-c2cc(C(=O)NC(C(=O)O)C(C)C)c(C)o2)cc1OC (stereo not drawn)	-1.04% (inactive)
CN(C)c1ccc(N/C=C/C(=O)C(F)(F)F)cc1	17.9% (active)
CCCCC[C@H](C)N1C[C@@H](COCc2ccccc2)Oc2cc(N3CC[C@@H](N(C)C)C3)ccc2S1(=O)=O	23.3% (active)
CC1(C)C/C(=C(/C#N)C(N)=O)CCO1	17.1% (active)
Cc1ccccc1CS(=O)(=O)Cc1ccc(C(=O)Nc2ccc(Cl)cc2)o1	-4.56% (inactive)
Oc1ccc(CNc2ccccc2O)cc1	21.1% (active)
N[C@@H](Cc1ccccc1)C(=O)N1CCC[C@@H]1C(=O)N1CCC2CCN(S(=O)(=O)c3ccccc3)CC21 (stereo partly drawn)	1.02% (inactive)
CCN(CC)C(=O)CC[C@H]1CC[C@]2(CCCN(Cc3ccc(Cl)cc3)C2)O1	-1% (inactive)
NS(=O)(=O)c1ccc(NC(=S)NC(=O)c2cccnc2)cc1	1.85% (inactive)
COc1ccc(C2C3=C(OC(C)=O)c4ccccc4C3=Nc3c2c(=O)n(C)c(=O)n3C)cc1 (stereo not drawn)	1.68% (inactive)
O=C(NC1CCC1)c1ccc(C#CC2CC2)cn1	3.02% (inactive)
COC(=O)[C@H](C(C)C)N(CCc1cn(Cc2ccccc2)nn1)S(=O)(=O)c1ccc(F)cc1Br	0.91% (inactive)
CC(C)CNc1cccc2c1S(=O)(=O)N(Cc1cn(Cc3ccc(Cl)cc3)nn1)Cc1ccccc1O2	3.21% (inactive)
CCC(=O)OCCCN1C(=O)CCC12CCC(c1ccccc1)CC2 (stereo not drawn)	10.2% (inactive)
COc1ccc(/C=C2\CC3(OC(C)=O)CCCN2C3)cc1 (stereo not drawn)	5.11% (inactive)
COc1ccc(Cn2ccc3ccc(-c4ccc5ccn(Cc6ccccc6C)c5c4)cc32)cc1	1.75% (inactive)
C=C(C)C#CC(Cc1ccccc1)N(CC1CC1)/C(N)=N/C(=O)OCc1ccccc1 (stereo not drawn)	8.05% (inactive)
Cc1ccc(/C=N/NC(=O)Cn2ccc(C(F)(F)F)n2)o1	2.98% (inactive)
O=C(CSc1nnc(COc2ccccc2)n1Cc1ccco1)c1ccc2ccccc2c1	-7.8% (inactive)
CC1CCCN(Cc2nc3c(c(=O)n(C)c(=O)n3C)n2CC(=O)c2ccccc2)C1 (stereo not drawn)	7.4% (inactive)
CCn1c(CSc2ncccn2)nnc1SCC(=O)N1c2ccccc2CC1C (stereo not drawn)	6.44% (inactive)
O=C(NC1CCCC1)C1CSCCS(=O)(=O)N1Cc1ccccc1 (stereo not drawn)	-3.54% (inactive)
